# Results filed as inconclusive are left out. Active and inactive are the calls of the source. Calls follow the shape of the dose curve; as a rule, active = well fitted inhibition curve with a large enough effect in the signal ratio in the repeat runs (not every such curve was filed as active); inconclusive = weak or mixed curves; inactive = flat fitted curve, though single readings scatter; the % refers to the signal ratio.
# Biological target: Progesterone receptor (Homo sapiens) (UniProt P06401)
# Sequence (P06401 whole entry, looked up): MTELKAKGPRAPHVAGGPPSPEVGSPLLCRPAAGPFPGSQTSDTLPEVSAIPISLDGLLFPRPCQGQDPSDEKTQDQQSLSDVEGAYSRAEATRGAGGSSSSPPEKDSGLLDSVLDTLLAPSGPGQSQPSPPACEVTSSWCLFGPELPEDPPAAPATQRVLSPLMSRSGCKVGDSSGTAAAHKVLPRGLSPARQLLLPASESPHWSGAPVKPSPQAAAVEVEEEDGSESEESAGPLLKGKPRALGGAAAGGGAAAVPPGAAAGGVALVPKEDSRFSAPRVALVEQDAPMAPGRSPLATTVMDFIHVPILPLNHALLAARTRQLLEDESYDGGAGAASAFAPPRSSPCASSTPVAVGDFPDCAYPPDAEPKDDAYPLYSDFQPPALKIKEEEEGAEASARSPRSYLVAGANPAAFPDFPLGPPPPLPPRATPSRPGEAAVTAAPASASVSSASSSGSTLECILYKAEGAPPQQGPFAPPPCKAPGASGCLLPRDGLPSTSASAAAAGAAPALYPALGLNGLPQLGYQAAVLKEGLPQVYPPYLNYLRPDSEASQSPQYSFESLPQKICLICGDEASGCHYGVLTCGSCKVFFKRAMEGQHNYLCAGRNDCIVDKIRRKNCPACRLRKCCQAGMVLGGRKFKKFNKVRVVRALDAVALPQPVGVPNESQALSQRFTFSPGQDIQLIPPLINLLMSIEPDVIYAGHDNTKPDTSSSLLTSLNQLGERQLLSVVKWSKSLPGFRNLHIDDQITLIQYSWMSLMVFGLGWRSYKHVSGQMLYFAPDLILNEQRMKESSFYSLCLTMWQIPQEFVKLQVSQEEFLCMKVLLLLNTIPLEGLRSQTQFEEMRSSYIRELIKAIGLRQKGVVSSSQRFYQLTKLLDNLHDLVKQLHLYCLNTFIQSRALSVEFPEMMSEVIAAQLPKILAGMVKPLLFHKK
# Assay: qHTS assay to identify small molecule antagonists of the progesterone receptor (PR) signaling pathway (AID 1346795)
# Details: PR-UAS-bla HEK293T, beta-lactamase FRET ratio, 16 h; series mostly up to 92.4 µM; activity change, negative = inhibition: at the top concentration
# Text: National Center for Advancing Translational Sciences [NCATS]
# NIH Chemical Genomics Center [NCGC]
# U.S. Environmental Protection Agency [EPA]
# National Institutes of Environmental Health Sciences [NIEHS]
# National Toxicology Program [NTP]
# U.S. Food and Drug Administration [FDA]
# Progesterone receptor (PR), a nuclear hormone receptor, plays an important role in development, metabolic homeostasis and reproduction. […] Endocrine disrupting chemicals (EDCs) and their interactions with steroid hormone receptors like PR causes disruption of normal endocrine function. To identify the compounds that inhibit PR signaling, a PR-UAS-bla GripTite cell line i.e. PR-UAS-bla HEK293T (Invitrogen, Carlsbad, CA, USA) containing a beta-lactamase reporter gene under the control of an Upstream Activator Sequence (UAS) was used to screen Tox21 10K compound library.
# Tox21 Assay Protocol Summary:
# PR-UAS-bla HEK293T cells were dispensed at 3,000 cells/4 uL of assay medium containing 2% charcoal stripped FBS per well into black wall/clear-bottom 1536-well plates using a Multidrop Combi (ThermoFisher Scientific, Waltham, MA) dispenser. After the assay plates were incubated at a 37C and 5% CO2 for 6 hr, 23 nL of compounds dissolved in DMSO, positive controls or DMSO only was transferred to the assay plate by a Pintool station (Kalypsys, San Diego, CA), followed by addition of 1 uL (1nM as final concentration) of Promegestone (R5020) in assay medium using a BioRAPTR FRD (Flying Reagent Dispenser, Aurora Discovery, San Diego, CA). The plates were incubated at 37C and 5% CO2 for 16 hr. Then 1 uL of LiveBLAzer B/G FRET substrate was added using a FRD. After the plates were incubated at room temperature for 2 hours, fluorescence intensity was measured by an Envision plate reader (PerkinElmer, Shelton, CT).
# % is scaled to controls: 0 for no effect and ±100 for the full control effect; potency is read from the fitted curve at half-maximal effect.
SMILES,"activity change, negative = inhibition",Potency
C=CCCCCCCCCCCCCCC,7.49% [at 18.9 µM] (inactive),–
Cc1cc(C)c(N)c(Cl)c1,11.9% (inactive),–
CN(C)c1ccncc1,0.262% (inactive),–
CCCOc1ccc(C(=O)OCCN(CC)CC)cc1N,1.87% [at 42.5 µM] (inactive),–
C[C@@H]1CCC[C@H](C)N1CCCC(O)(c1ccccc1)c1ccccn1 (stereo not given in full),1.95% [at 42.5 µM] (inactive),–
CC[N+](C)(CC)CC,6.34% (inactive),–
Cc1ccc(O)c(C(=O)c2ccccc2)c1,-25.8% (inactive),–
C=CC(=O)CC,4.25% (inactive),–
CC(=O)c1ccc(O)c(C(N)=O)c1,4.7% [at 42.5 µM] (inactive),–
CCCC(=O)OC,12.9% (inactive),–
O=C1CCCc2c(O)cccc21,-11.7% [at 42.5 µM] (inactive),–
CC/C=C\CCCCCCCCCCOC(C)=O,10.9% (inactive),–
CC(O)C(CO)C(C)O (stereo not given),0.656% (inactive),–
CCOCCOCCOC(C)=O,6.71% (inactive),–
O=C[C@@H](O)[C@H](O)[C@H](O)CO,9.87% (inactive),–
CO/N=C(\C(=O)O)c1csc(NC(=O)CCl)n1,4.72% [at 42.5 µM] (inactive),–
COCCCOc1cc(C[C@@H](C[C@H](N)[C@@H](O)C[C@H](C(=O)NCC(C)(C)C(N)=O)C(C)C)C(C)C)ccc1OC,5.58% [at 42.5 µM] (inactive),–
Cc1cc(=O)oc2cc(O[C@@H]3SC[C@@H](O)[C@H](O)[C@H]3O)ccc12,1.92% [at 42.5 µM] (inactive),–
C=C(C)C(=O)OCCOC1CC2CC1C1C=CCC21 (stereo not given),10.2% (inactive),–
CC(=O)/C=C/C=C1/C2CCC(C2)C1(C)C (stereo not given),0.456% [at 42.5 µM] (inactive),–

SMILES,"activity change, negative = inhibition",Potency
CCc1ccc(CC)cc1,1.42% (inactive),–
COC(=O)c1ccc(NC(C)=O)cc1OC,3.2% [at 42.5 µM] (inactive),–
Nc1ccc(C(=O)NCC(=O)O)cc1,7.62% [at 42.5 µM] (inactive),–
CCCCCCCOC(C)=O,-0.287% (inactive),–
Cc1cccc(N)n1,12.3% (inactive),–
c1coc(Cn2cccc2)c1,7.2% (inactive),–
CC(C)(Sc1cc(C(C)(C)C)c(O)c(C(C)(C)C)c1)Sc1cc(C(C)(C)C)c(O)c(C(C)(C)C)c1,1.95% [at 42.5 µM] (inactive),–
CCCCCCCCC1CO1 (stereo not given),10.5% (inactive),–
O=C(O)CCC(=O)Nc1ccc(S(=O)(=O)Nc2nccs2)cc1,-0.78% [at 42.5 µM] (inactive),–
NC[C@H]1O[C@H](O[C@H]2[C@H](O)[C@@H](O[C@H]3O[C@H](CO)[C@@H](O)[C@H](N)[C@H]3O)[C@H](N)C[C@@H]2N)[C@H](N)[C@@H](O)[C@@H]1O,11.8% [at 18.9 µM] (inactive),–
CC(=O)c1ccc2ccc3ccccc3c2c1,–,9.63 µM (active)
O=C(O)CCCCCCCCCC(=O)O,13.3% (inactive),–
COC(C)(C)CC(C)=O,11.8% (inactive),–
CCC(=O)OCCOc1ccccc1,2.03% (inactive),–
O=S(=O)(O)CC(O)CCl (stereo not given),14.9% (inactive),–
C[C@@H](CN1CC(=O)NC(=O)C1)N1CC(=O)NC(=O)C1,-5.35% [at 42.5 µM] (inactive),–
CN(C)CCc1c[nH]c2ccc(CS(=O)(=O)N3CCCC3)cc12,7.9% [at 42.5 µM] (inactive),–
Cc1ccccc1OCC(=O)O,12.1% (inactive),–
CC(C)(C)c1ccc(C(=O)CCCCl)cc1,-17.9% [at 42.5 µM] (inactive),–
CCO[Si](CC(C)C)(OCC)OCC,-12% (inactive),–
